The text below walks through data of PubChem BioAssay (NCI).

Among the test systems are SR leukemia; RPMI-8226 leukemia; OVCAR-8 ovarian; OVCAR-5 ovarian; OVCAR-4 ovarian; SK-OV-3 ovarian; IGROV1 ovarian; OVCAR-3 ovarian; HS 578T breast; NCI/ADR-RES ovarian; T-47D breast; BT-549 breast; MDA-MB-435 melanoma; SW-620 colon; MCF7 breast; HCT-116 colon; HCC-2998 colon; KM12 colon.
What all share (experiment): NCI-60 one-dose screen, 48 h (100 = growth as untreated, 0 = no growth, -100 = all killed)
Holding throughout (settings): 10 µM unless noted

SMILES strings stand for the structures. About 83,000 compounds went through this panel and 20% of them were active in at least one assay; those are over-represented in the sample as a whole.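 Compound tested at a single concentration for 48 hours in 96-well plates; a percent growth value below 10 was scored as active.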 A number with no mark means an inactive call. Active and inactive are the calls of the source.

Regarding `N#Cc1cnc(NCCc2ccncc2)nc1-n1cnc2ccccc21`, the growth with SR leukemia was 35.4%; in the test on RPMI-8226 leukemia, 65.3%; in the test on OVCAR-8 ovarian, 54%; in the test with OVCAR-5 ovarian it was 66.9%; with OVCAR-4 ovarian, 74.2%; with SK-OV-3 ovarian, 25.5%. Besides, the growth in the test on IGROV1 ovarian was 29.1%; in the test on OVCAR-3 ovarian, 76.7%; in the test with HS 578T breast, 72.1%; with NCI/ADR-RES ovarian, 64.9%; in the test with T-47D breast, 54.5%; in the test with BT-549 breast, 48.5%. The growth is 69% in the test on MDA-MB-435 melanoma; 58.8% in the test on SW-620 colon; 64.4% in the test on MCF7 breast; 24.8% in the test on HCT-116 colon; 58.5% in the test with HCC-2998 colon; 25.9% in the test on KM12 colon.

Take `Nc1c(C(=O)Nc2ccncc2)sc2nc3c(cc12)CCCCCC3`: the growth was 20.8% with SR leukemia; 64.9% in the test with RPMI-8226 leukemia; 86.7% with OVCAR-8 ovarian; 90.7% in the test with OVCAR-5 ovarian; 86.9% in the test with OVCAR-4 ovarian; 79.6% in the test with SK-OV-3 ovarian. The growth is 103% with IGROV1 ovarian; 104% in the test on OVCAR-3 ovarian; 83.2% with HS 578T breast; 89% with NCI/ADR-RES ovarian; 49.9% with T-47D breast; 69.4% with BT-549 breast. Also, the growth in the test on MDA-MB-435 melanoma was 96%; in the test with SW-620 colon it was 103%; with MCF7 breast, 78.5%; in the test with HCT-116 colon it was 65.5%; in the test on HCC-2998 colon, 94.1%; with KM12 colon, 80.7%.

For the compound `CCOC(=O)c1c(NC(=O)c2ccc(C(C)C)cc2)sc2c(CN(C)C)c(O)ccc12`, the growth is -21.5% (active) in the test with SR leukemia; -20% (active) in the test with RPMI-8226 leukemia; 89.1% in the test on OVCAR-8 ovarian; 64.1% in the test with OVCAR-5 ovarian; 87.2% with OVCAR-4 ovarian; 99.2% with SK-OV-3 ovarian. Further, the growth with IGROV1 ovarian was 72.5%; in the test on OVCAR-3 ovarian it was 96.1%; with HS 578T breast, 86.2%; in the test on NCI/ADR-RES ovarian it was 72.6%; in the test with T-47D breast, 61%; with BT-549 breast it was 89.7%. Besides, the growth in the test with MDA-MB-435 melanoma was 21.3%; in the test with SW-620 colon it was -58.6% (active); with MCF7 breast it was 15.2%; with HCT-116 colon, 4.82% (active); in the test on HCC-2998 colon, -55.8% (active); in the test with KM12 colon, 1.36% (active).

Turning to `COc1cccc([C@H]2c3[nH]c4ccccc4c3C[C@H]3C(=O)N(CCCCCCC(=O)NO)CC(=O)N23)c1`, the growth in the test on SR leukemia is 4.26% (active); in the test on RPMI-8226 leukemia it was 14.6%; in the test on OVCAR-8 ovarian it was 65.6%; with OVCAR-5 ovarian, 62.1%; with OVCAR-4 ovarian, 62%; in the test with SK-OV-3 ovarian it was 77.1%. The growth in the test with IGROV1 ovarian is 64.4%; in the test with OVCAR-3 ovarian, 64.7%; in the test with HS 578T breast it was 59.6%; in the test on NCI/ADR-RES ovarian, 91.1%; in the test on T-47D breast, 31.5%; in the test on BT-549 breast it was 77.9%. Further, the growth in the test on MDA-MB-435 melanoma was 61.2%; with SW-620 colon it was 57.4%; with MCF7 breast it was 53.7%; with HCT-116 colon, 35.3%; in the test on HCC-2998 colon it was 68.2%; in the test with KM12 colon, 78.9%.

Take `CCN1CCN(c2cc(C(=O)Nc3nc(-c4cc(OC)c(OC)c(OC)c4)cs3)cc(C(F)(F)F)c2)CC1`: the growth with SR leukemia is 9.19% (active); in the test on RPMI-8226 leukemia, 56.9%; in the test on OVCAR-8 ovarian, 65.1%; with OVCAR-5 ovarian, 74.6%; with OVCAR-4 ovarian, 68.9%; in the test on SK-OV-3 ovarian, 90.5%. For the same compound, the growth in the test with IGROV1 ovarian is 41.5%; with OVCAR-3 ovarian, 81.3%; with HS 578T breast it was 68.1%; with NCI/ADR-RES ovarian, 55.8%; with T-47D breast, 43.7%; in the test on BT-549 breast, 75.2%. Moreover, the growth with MDA-MB-435 melanoma was 74.4%; with SW-620 colon it was 65.6%; with MCF7 breast, 39.8%; with HCT-116 colon, 33.4%; with HCC-2998 colon, 43.9%; with KM12 colon, 71.1%.

As for `C=C(C)[C@@H]1CC[C@]2(C(=O)N3CCN(C)CC3)CC[C@]3(C)[C@H](CC[C@@H]4[C@@]5(C)CC(=C/c6ccncc6)/C(=N/O)C(C)(C)[C@@H]5CC[C@]43C)[C@@H]12`, the growth with SR leukemia was 3.4% (active); in the test with RPMI-8226 leukemia, 46.7%; with OVCAR-8 ovarian, 85.1%; with OVCAR-5 ovarian it was 86.7%; with OVCAR-4 ovarian, 69.2%; with SK-OV-3 ovarian, 98.7%. Besides, the growth with IGROV1 ovarian is 65.1%; in the test on OVCAR-3 ovarian, 75.2%; in the test with HS 578T breast, 87.5%; in the test with NCI/ADR-RES ovarian, 78.8%; with T-47D breast, 71.9%; with BT-549 breast, 82.7%. The growth was 86.6% in the test with MDA-MB-435 melanoma; 72.8% with SW-620 colon; 66.8% in the test with MCF7 breast; 56.1% in the test on HCT-116 colon; 82.7% in the test with HCC-2998 colon; 72.1% in the test with KM12 colon.

Turning to `CCN(C(=O)N1CCN(c2cc3c(cc2F)c(=O)c(C(=O)O)cn3C2CC2)CC1)c1nc(-c2ccc(Cl)cc2)cs1`, the growth is 6.27% (active) in the test with SR leukemia; 12.8% in the test with RPMI-8226 leukemia; 14.4% in the test on OVCAR-8 ovarian; 24.5% in the test with OVCAR-5 ovarian; 25.7% in the test with OVCAR-4 ovarian; -11.9% (active) with SK-OV-3 ovarian. Moreover, the growth in the test with IGROV1 ovarian was -9.58% (active); in the test on OVCAR-3 ovarian, 10.1%; in the test with HS 578T breast, 20.7%; in the test on NCI/ADR-RES ovarian, 4.67% (active); in the test on T-47D breast, 22.3%; in the test with BT-549 breast it was -8.09% (active). Also, the growth in the test with MDA-MB-435 melanoma was 17.9%; in the test with SW-620 colon, 18.3%; in the test on MCF7 breast it was 9.42% (active); with HCT-116 colon, 9.89% (active); in the test on HCC-2998 colon it was 25%; in the test on KM12 colon, 13.1%.

Regarding `Cn1c(=O)c2[nH]c(N/N=C/c3ccccc3Br)nc2n(C)c1=O`, the growth is 89.7% in the test with SR leukemia; 105% in the test with RPMI-8226 leukemia; 112% in the test on OVCAR-8 ovarian; 89.5% in the test with OVCAR-5 ovarian; 117% in the test with OVCAR-4 ovarian; 117% with SK-OV-3 ovarian. Moreover, the growth in the test on IGROV1 ovarian was 101%; with OVCAR-3 ovarian, 119%; in the test with HS 578T breast it was 161%; in the test with NCI/ADR-RES ovarian, 104%; in the test with T-47D breast, 108%; in the test on BT-549 breast, 99%. For the same compound, the growth in the test on MDA-MB-435 melanoma was 113%; with SW-620 colon, 109%; in the test on MCF7 breast, 91.4%; with HCT-116 colon it was 103%; in the test on HCC-2998 colon, 118%; with KM12 colon, 98.6%.

As to `CCN(CC)CCSc1nc(-c2ccccc2)c(C#N)c(=O)[nH]1`, the growth in the test on SR leukemia is 92.3%; in the test with RPMI-8226 leukemia it was 119%; with OVCAR-8 ovarian, 111%; with OVCAR-5 ovarian it was 108%; in the test on OVCAR-4 ovarian, 154%; in the test on SK-OV-3 ovarian it was 90.8%. For the same compound, the growth in the test with IGROV1 ovarian is 117%; with OVCAR-3 ovarian it was 116%; in the test with HS 578T breast, 63.5%; in the test with NCI/ADR-RES ovarian it was 58%; in the test on T-47D breast, 93.8%; in the test on BT-549 breast, 94.9%. Moreover, the growth in the test on MDA-MB-435 melanoma was 103%; in the test with SW-620 colon, 94.4%; with MCF7 breast it was 104%; with HCT-116 colon it was 105%; in the test on HCC-2998 colon it was -6.88% (active); in the test with KM12 colon, 118%.

Take `COc1cc(-c2nc(SCC(C)C)nc(Nc3cccc4ccccc34)c2C#N)cc(OC)c1OC`: the growth was 40.7% in the test with SR leukemia; 91.2% in the test on RPMI-8226 leukemia; 92.1% in the test with OVCAR-8 ovarian; 109% with OVCAR-5 ovarian; 87.6% in the test on OVCAR-4 ovarian; 110% in the test with SK-OV-3 ovarian. In addition, the growth with IGROV1 ovarian is 106%; in the test with OVCAR-3 ovarian, 117%; in the test with HS 578T breast, 106%; in the test on NCI/ADR-RES ovarian it was 98.8%; in the test on T-47D breast, 70.3%; with BT-549 breast, 110%. In addition, the growth with MDA-MB-435 melanoma was 99.3%; in the test with SW-620 colon, 95.3%; in the test with MCF7 breast it was 94%; in the test on HCT-116 colon, 37.7%; with HCC-2998 colon, 118%; with KM12 colon it was 97.5%.

On to `CC1(C)CC[C@]2(c3nnc(-c4ccncc4)o3)CC[C@H]3C(=CC[C@H]4[C@@]3(C)CC[C@H]3C(C)(C)C(=O)CC[C@]43C)[C@@H]2C1`, for which the growth was 17% with SR leukemia; 19.2% in the test with RPMI-8226 leukemia; 86.9% in the test with OVCAR-8 ovarian; 96.1% in the test on OVCAR-5 ovarian; 70.1% in the test on OVCAR-4 ovarian; 82.9% in the test with SK-OV-3 ovarian. Also, the growth was 71.9% with IGROV1 ovarian; 45% in the test on OVCAR-3 ovarian; 82.4% in the test with HS 578T breast; 82% in the test on NCI/ADR-RES ovarian; 67.4% in the test on T-47D breast; 88.1% in the test on BT-549 breast. Besides, the growth is 78.2% with MDA-MB-435 melanoma; 59% with SW-620 colon; 53.5% in the test with MCF7 breast; 29% in the test with HCT-116 colon; 75.3% in the test on HCC-2998 colon; 70% with KM12 colon.
